Experiment [1] can be described thus: A CellTox Green Cytotoxicity Assay to monitor cytotoxicity in HEK293 cells - 40 hour (AID 1224871). Further: nearly all actives have a fitted effect of over 45% in size. In a few lines: (§1)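 Real-time, in one plate: 600 HEK293 cells/well with dead-cell DNA dye, pinned compound after 5 h, 37 C incubation over 40 h; viable cells give no appreciable fluorescence.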
A short description of experiment [2]: qHTS RealTime-Glo MT Cell Viability Assay in HEK293 cells - 16 hour (AID 1224872). Further: nearly all actives have a fitted effect of over 50% in size. Further: potency means the concentration at half of the fitted maximal effect. In short, it runs like this:
(§2)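 Cells + reagent dispensed (600 cells/well, HEK293) → 5 h at 37 C/5% CO2 → 23 nL compound in DMSO pinned → 40 h at 37 C → luminescence read at 0, 8, 16, 24, 32, 40 h.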

The nature of experiment [3]: qHTS RealTime-Glo MT Cell Viability Assay in HepG2 cells - 8 hour (AID 1224873). Further: nearly all actives have a fitted effect of over 55% in size. In a few lines:
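HepG2 cells (600/well) mixed with RealTime-Glo MT reagent, settled 5 h at 37 C/5% CO2 before compound addition. Nonlytic NanoLuc luminescence from viable-cell prosubstrate reduction read repeatedly during 40 h treatment at 37 C.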

Experiment [4] in a line: qHTS RealTime-Glo MT Cell Viability Assay in HEK293 cells - 40 hour (AID 1224874). Further: nearly all actives have a fitted effect of over 50% in size. Further: potency means the concentration at half of the fitted maximal effect. As to conditions: RealTime-Glo luminescence; max response: active compounds read low. In a few lines:
(§3)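 Kinetic, non-lysing viability readout. Seed HEK293 (600/well) with reagent, incubate 5 h at 37 C/5% CO2, pin 23 nL compound in DMSO, incubate at 37 C, read luminescence at 0, 8, 16, 24, 32, 40 h.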

A short description of experiment [5]: A CellTox Green Cytotoxicity Assay to monitor cytotoxicity in HEK293 cells - 24 hour (AID 1224875). Further: series mostly up to about 77 µM; nearly all actives have a fitted effect of over 45% in size. In a few lines:
as §1

The nature of experiment [6]: A CellTox Green Cytotoxicity Assay to monitor cytotoxicity in HepG2 cells - 16 hour (AID 1224876). Further: nearly all actives have a fitted effect of over 45% in size. In a few lines: (§4)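 Cytotoxicity was tracked as dead-cell DNA fluorescence in HepG2 cells treated with test compounds at 37 C; each time-point value comes from one kinetic series spanning 0, 8, 16, 24, 32 and 40 h.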
The nature of experiment [7]: qHTS RealTime-Glo MT Cell Viability Assay in HepG2 cells - 32 hour (AID 1224877). Further: nearly all actives have a fitted effect of over 55% in size. In short, it runs like this:
(§5)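 Real-time, nonlytic viability: 600 HepG2 cells/well mixed with NanoLuc enzyme plus prosubstrate; 5 h settle, compound (DMSO) added by pintool; luminescence monitored over 40 h at 37 C.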

The nature of experiment [8]: A CellTox Green Cytotoxicity Assay to monitor cytotoxicity in HepG2 cells - 24 hour (AID 1224878). Further: nearly all actives have a fitted effect of over 45% in size. In short, it runs like this: as §4
Experiment [9] can be described thus: A CellTox Green Cytotoxicity Assay to monitor cytotoxicity in HepG2 cells - 40 hour (AID 1224879). Further: nearly all actives have a fitted effect of over 40% in size. In a few lines: as §4
Experiment [10] can be described thus: qHTS RealTime-Glo MT Cell Viability Assay in HEK293 cells - 0 hour (AID 1224880). In a few lines:
as §3

The nature of experiment [11]: A CellTox Green Cytotoxicity Assay to monitor cytotoxicity in HEK293 cells - 32 hour (AID 1224881). Further: nearly all actives have a fitted effect of over 40% in size. In short, it runs like this:
as §1

Experiment [12] is described as follows: A CellTox Green Cytotoxicity Assay to monitor cytotoxicity in HepG2 cells - 0 hour (AID 1224882). Further: nearly all actives have a fitted effect of over 35% in size. In short, it runs like this: as §4
Experiment [13] can be described thus: A CellTox Green Cytotoxicity Assay to monitor cytotoxicity in HepG2 cells - 32 hour (AID 1224883). Further: nearly all actives have a fitted effect of over 50% in size. In a few lines:
as §4

A short description of experiment [14]: qHTS RealTime-Glo MT Cell Viability Assay in HepG2 cells - 16 hour (AID 1224885). Further: nearly all actives have a fitted effect of over 50% in size. In a few lines:
as §5

Experiment [15] is described as follows: qHTS RealTime-Glo MT Cell Viability Assay in HEK293 cells - 24 hour (AID 1224886). Further: nearly all actives have a fitted effect of over 50% in size. Further: potency means the concentration at half of the fitted maximal effect. In short, it runs like this: as §2
Experiment [16] is described as follows: qHTS RealTime-Glo MT Cell Viability Assay in HEK293 cells - 8 hour (AID 1224887). Further: nearly all actives have a fitted effect of over 50% in size. Further: potency means the concentration at half of the fitted maximal effect. In short, it runs like this: as §3
A short description of experiment [17]: qHTS RealTime-Glo MT Cell Viability Assay in HepG2 cells - 0 hour (AID 1224889). Further: nearly all actives have a fitted effect of over 50% in size. In short, it runs like this: as §5
Experiment [18] can be described thus: A CellTox Green Cytotoxicity Assay to monitor cytotoxicity in HepG2 cells - 8 hour (AID 1224890). Further: nearly all actives have a fitted effect of over 45% in size. In short, it runs like this: as §4
The nature of experiment [19]: A CellTox Green Cytotoxicity Assay to monitor cytotoxicity in HEK293 cells - 8 hour (AID 1224884). Further: nearly all actives have a fitted effect of over 35% in size. In short, it runs like this:
as §1

The nature of experiment [20]: A CellTox Green Cytotoxicity Assay to monitor cytotoxicity in HEK293 cells - 16 hour (AID 1224888). Further: nearly all actives have a fitted effect of over 35% in size. In short, it runs like this:
as §1

Values without a mark were called inactive. Inconclusive results are not listed. Active and inactive are the calls of the source. The call rests on the fitted dose curve; in most records, active means well fitted curve in the direction sought with a large enough effect in the repeat runs; inconclusive means weak or mixed curves; inactive means no such curve, though single readings can be large; an effect the other way counts as inactive or inconclusive.
On the % scale 0 is the no-effect control and ±100 the full control effect.

For the compound `CCOC(C)OCC`, the Potency entry in experiment [1], in [2], in experiment [5], in [6], in experiment [7] and in experiment [8] was “inactive” throughout. Moreover, the Potency entry in experiment [9], in experiment [10], in experiment [11], in [12], in [13] and in [15] was “inactive” each time. In addition, the Potency result in experiment [16], in experiment [17] and in experiment [18] was “inactive” each time. The outcome in experiment [3] and in [14] was inactive. Also, in experiment [4], the max response is -0.223%.
With `COc1ccc(CN(CCN(C)C)c2ncccn2)cc1`, the Potency result in experiment [1], in [2], in [5], in experiment [6], in [7] and in experiment [8] was “inactive” in each case. Besides, the Potency result in experiment [9], in experiment [10], in [11], in [12], in [13] and in experiment [19] was “inactive” each time. The Potency entry in experiment [15], in experiment [16] and in [18] was “inactive” throughout. The call in experiment [3] and in [14] was inactive. In addition, in experiment [4], the max response was 4.01%.
Take `COc1cc(CNC(=O)CCCC/C=C/C(C)C)ccc1O`: the Potency entry in experiment [1], in experiment [5], in experiment [6], in [7], in experiment [8] and in [9] was “inactive” throughout. Besides, the Potency entry in experiment [10], in [11], in experiment [12], in [13], in experiment [19] and in experiment [17] was “inactive” in each case. In addition, the Potency result in experiment [18] is “inactive”. Moreover, the Potency was 4.25 µM (active) in [2], 8.48 µM (active) in experiment [4], 4.77 µM (active) in [15] and 2.39 µM (active) in [16]. Moreover, the compound was classed as inactive in experiment [3] and in experiment [14].
With `CCc1ccc2c(c1)C(=O)c1ccccc1C2=O`, the Potency result in experiment [1], in experiment [2], in [5], in experiment [6], in experiment [7] and in experiment [8] was “inactive” each time. Besides, the Potency result in experiment [9], in experiment [10], in experiment [11], in [12], in experiment [13] and in [19] was “inactive” in each case. The Potency entry in experiment [15], in experiment [16], in [17] and in experiment [18] was “inactive” throughout. The result in [3] and in experiment [14] was inactive. Moreover, the max response in [4] was 11.6%.
With `FC(F)(Cl)C(F)(Cl)Cl`, the Potency entry in [1], in experiment [2], in experiment [5], in experiment [6], in [7] and in experiment [8] was “inactive” throughout. Further, the Potency entry in experiment [9], in experiment [10], in experiment [11], in [12], in experiment [19] and in [15] was “inactive” each time. In addition, the Potency entry in [16], in experiment [20], in experiment [17] and in experiment [18] was “inactive” throughout. Besides, the outcome in [3] and in [14] was inactive. Moreover, the max response in experiment [4] was 10.2%.
For the compound `CCC(C)CCCC(C)(C)O` (centres undefined), the Potency entry in experiment [1], in experiment [2], in [5], in experiment [6], in experiment [7] and in experiment [8] was “inactive” in each case. Besides, the Potency entry in [9], in [10], in experiment [11], in [12], in [19] and in experiment [15] was “inactive” throughout. The Potency entry in experiment [16], in experiment [20], in experiment [17] and in experiment [18] was “inactive” throughout. Besides, the outcome in experiment [3] and in experiment [14] was inactive. Besides, the max response in experiment [4] was 21.8%.
`OCCOc1cccc(OCCO)c1`: the Potency result in [1], in experiment [2], in experiment [5], in experiment [6], in experiment [7] and in experiment [8] was “inactive” throughout. Further, the Potency result in experiment [9], in [10], in experiment [11], in experiment [12], in experiment [19] and in [15] was “inactive” in each case. Further, the Potency result in experiment [16], in experiment [20], in experiment [17] and in [18] was “inactive” throughout. Besides, the compound was classed as inactive in experiment [3] and in experiment [14]. Further, the max response in [4] is 12.3%.
In the case of `O=C(O)c1ccncc1`, the Potency entry in experiment [1], in [2], in experiment [5], in [6], in [7] and in experiment [8] was “inactive” throughout. The Potency entry in [9], in [10], in experiment [11], in [12], in [13] and in experiment [19] was “inactive” throughout. Moreover, the Potency entry in experiment [15], in experiment [16] and in experiment [18] was “inactive” in each case. Also, the outcome in [3] and in [14] was inactive. Further, the max response in experiment [4] was 9.67%.
For the compound `CCC(C)C1N=C(C)C(C)S1` (centres undefined), the Potency result in experiment [1], in experiment [2], in experiment [5], in experiment [6], in experiment [7] and in experiment [8] was “inactive” in each case. Besides, the Potency entry in experiment [9], in [10], in experiment [11], in experiment [12], in [13] and in experiment [19] was “inactive” in each case. The Potency entry in experiment [15], in experiment [16] and in experiment [18] was “inactive” throughout. For the same compound, the result in experiment [3] and in [14] was inactive. Also, the max response in [4] is 6.11%.
For `O=C1C=CCCC1`, the Potency result in [1], in [2], in [5], in [6], in [7] and in experiment [8] was “inactive” in each case. Further, the Potency result in experiment [9], in experiment [10], in [11], in experiment [12], in [19] and in experiment [15] was “inactive” throughout. Moreover, the Potency result in [16], in [20], in [17] and in experiment [18] was “inactive” in each case. Moreover, the outcome in experiment [3] and in [14] was inactive. In addition, the max response in [4] was -0.315%.
With `Cc1c(N=C=O)cccc1N=C=O`, the Potency entry in experiment [1], in experiment [2], in experiment [5], in [6], in experiment [7] and in experiment [10] was “inactive” throughout. Moreover, the Potency entry in experiment [11], in experiment [12], in experiment [19], in experiment [15], in experiment [16] and in experiment [20] was “inactive” each time. In addition, the Potency entry in experiment [18] was “inactive”. The call in experiment [3] and in [14] was inactive. For the same compound, the max response in experiment [4] was 2.75%.
In the case of `CC(C)(Cc1c[nH]c2ccccc12)NCC(O)COc1ccccc1C#N` (centres undefined), the Potency entry in experiment [1], in experiment [5], in experiment [6], in [7], in [10] and in experiment [11] was “inactive” in each case. For the same compound, the Potency result in experiment [12], in [19], in experiment [20] and in experiment [18] was “inactive” throughout. The Potency was 16.9 µM (active) in experiment [2], 19 µM (active) in experiment [4], 9.52 µM (active) in [15] and 7.56 µM (active) in experiment [16]. The compound was called inactive in [3] and in experiment [14].
Regarding `Nc1ccccc1Nc1ccccc1`, the Potency entry in experiment [1], in experiment [2], in experiment [5], in experiment [6], in experiment [7] and in [8] was “inactive” throughout. The Potency entry in experiment [9], in experiment [10], in experiment [11], in [12], in [19] and in experiment [15] was “inactive” each time. In addition, the Potency result in experiment [20] and in experiment [18] was “inactive” throughout. The call in experiment [3] and in experiment [14] was inactive.

(Values after PubChem BioAssay (Tox21).)
